Inhibition data for 27 compounds are collected here from PubChem BioAssay AID449762 (Southern Research Specialized Biocontainment Screening …, 2010).

SMILES strings stand for the structures. In all, about 330,000 compounds went through this assay and about 1,900 (0.58%) were called active. About 4% were inconclusive and are not listed. No stated cut-off is given here; in the data, inconclusive means inhibition above about 70% without an active follow-up result; inactive means below that. A selection follows. Measured potencies and affinities stand elsewhere.

This assay in a line: M. tuberculosis growth inhibition, HTS (AID 449762).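 Further: bacterial growth assessed after seven days of incubation.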 As to conditions: M. tuberculosis H37Rv growth inhibition, 7H9 media; at 25 µM; stronger effect = higher value.
The inhibition is the relative decrease from the control value, in per cent. As for `O=Cc1ccccc1OCc1ccc2c(c1)OCO2`, the inhibition is 12.1% (inactive). The value for `CCOc1ccccc1NC(=O)Nc1ccc2c(c1)OCO2` was 0.34% (inactive). With `COc1ccc(-c2nnc(SC3CCOC3=O)n2C2CCCCC2)cc1OC` (configuration not stated), the inhibition is -0.52% (inactive).

For `Cc1ccccc1N1CC(=O)N(c2ccccc2C)CC1=O`, the inhibition was -15.8% (inactive).

With `Cn1c2ccccc2c(=O)c2ccc(F)cc21`, the inhibition was 38.4% (inactive).

Consider `COc1ccc(C2/C=C\CN(C(=O)C3CCCC3)[C@H](Cc3ccccc3)C(=O)N2Cc2ccc(F)cc2)cc1` (some centres not stated), for which the inhibition was 5.26% (inactive). In the case of `COc1ccc(CNC(=O)C2(C)Cc3ccccc3C(=O)O2)cc1` (configuration not stated), the inhibition is -2.25% (inactive). Take `Nc1ccc2nc(-c3ccccc3)[nH]c2c1`: the inhibition is -2.77% (inactive). With `Nc1ccc2nc(-c3ccccc3)c(-c3ccccc3)nc2c1`, the inhibition was 5.14% (inactive). For the compound `O=C(NCc1ccc(F)cc1)C1CCCN(C(=O)NCc2ccccc2)C1` (configuration not stated), the inhibition is 0.48% (inactive). The value for `Cc1ccc(C2(CC(=O)O)CCOC(C)(C)C2)cc1` (configuration not stated) was 5.71% (inactive).

On to `CCc1ccc2c(c1)C1(NN=C(c3ccc(C)cc3)S1)C(=O)N2` (configuration not stated), for which the inhibition is 5.72% (inactive). `Cc1cc(C)c(OCC(=O)Nc2ccccc2N2CCOCC2)c(C)c1`: the inhibition was -8.49% (inactive). On to `Cc1ccc(CSc2nc3ccccc3c(=O)n2C)cc1`, for which the inhibition is 6.4% (inactive). With `Cn1c(SCc2ccccc2)nc2ccsc2c1=O`, the inhibition was 33.7% (inactive). The value for `O=C(Nc1cccnc1Cl)c1cc([N+](=O)[O-])ccc1Cl` was 8.38% (inactive).

Turning to `OCCN(Cc1ccccc1)Cc1cccc(C(F)(F)F)c1`, the inhibition is 20.1% (inactive). The value for `COc1ccccc1/C=C/C(=O)OCC(=O)N1CCc2ccccc21` was 4.74% (inactive); that for `O=C(c1cccs1)N1CCC(c2nc3c(nnn3Cc3cccc(Cl)c3)c(=O)[nH]2)CC1` was 6.04% (inactive); that for `O=c1[nH]c(C2CCN(S(=O)(=O)c3ccccc3)CC2)nc2c1nnn2Cc1cccc(Cl)c1` was 4.46% (inactive). On to `O=C1CSC(c2ccccc2)N1CC12CC3CC(CC(O)(C3)C1)C2` (configuration not stated), for which the inhibition was -2.58% (inactive). Regarding `CCOc1ccc(NC(=O)CN(C)C(=O)c2cc3c(s2)CCC(C)C3)cc1OCC` (configuration not stated), the inhibition was 1.11% (inactive). The value for `COc1ccc(-c2nc(NC(=O)CSCCO)sc2C)cc1` was 2.7% (inactive). For the compound `COc1ccc(-c2nc(NC(=O)Cn3cnnn3)sc2C)cc1`, the inhibition was -7.31% (inactive). Consider `CCOc1ccc(N2C(=O)CC(NC3CCN(C(=O)c4ccc(F)cc4)CC3)C2=O)cc1` (configuration not stated), for which the inhibition was -3% (inactive).

As for `O=C(Oc1ccc(Br)cc1)c1cncc(Br)c1`, the inhibition is -0.43% (inactive). As to `Cc1cccc(OC(=O)c2cncc(Br)c2)c1`, the inhibition is 23.5% (inactive).
